# High-throughput results: PubChem, National Center for Advancing Translational Sciences (NCATS)
# This excerpt belongs to a sample that is enriched for hits.
# 12-hLO inh: qHTS Assay for Inhibitors of 12-hLO (12-human lipoxygenase) | Polyunsaturated fatty acid lipoxygenase ALOX12 (Homo sapiens), P18054 | purified 12-hLO, xylenol orange hydroperoxide absorbance | Potency, µM (highest dose often 57.1 µM), without a hit: at the top dose activity change, negative = inhibition, usual class: inhibitors | 150,000 tested, 0.12% active | AID 1452, 2008; also: potency is read from the fitted curve at half-maximal effect; nearly all actives have a fitted effect of over 55% in size
# Target sequence (P18054 whole entry, looked up): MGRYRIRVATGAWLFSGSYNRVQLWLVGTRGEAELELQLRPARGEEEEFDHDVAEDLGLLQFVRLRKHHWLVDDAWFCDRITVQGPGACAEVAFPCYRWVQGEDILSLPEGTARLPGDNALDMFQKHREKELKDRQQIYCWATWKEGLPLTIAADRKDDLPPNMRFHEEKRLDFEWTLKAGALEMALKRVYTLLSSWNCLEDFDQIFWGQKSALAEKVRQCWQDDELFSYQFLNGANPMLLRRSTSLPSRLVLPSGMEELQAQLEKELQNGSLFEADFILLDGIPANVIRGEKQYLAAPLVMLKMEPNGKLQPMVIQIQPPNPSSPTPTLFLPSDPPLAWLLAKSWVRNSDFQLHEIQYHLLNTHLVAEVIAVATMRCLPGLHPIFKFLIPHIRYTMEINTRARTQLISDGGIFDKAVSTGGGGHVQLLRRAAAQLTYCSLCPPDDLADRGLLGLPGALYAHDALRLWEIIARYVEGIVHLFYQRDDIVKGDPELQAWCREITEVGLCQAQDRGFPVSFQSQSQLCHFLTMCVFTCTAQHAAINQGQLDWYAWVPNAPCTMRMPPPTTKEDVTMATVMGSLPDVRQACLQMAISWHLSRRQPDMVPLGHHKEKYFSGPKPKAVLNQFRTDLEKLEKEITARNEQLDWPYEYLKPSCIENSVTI
#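 Hydroperoxide formation by human 12-lipoxygenase from 40 uM arachidonic acid was followed colorimetrically via ferric-xylenol orange complex, using the 573/405 nm absorbance ratio. Enzyme concentration was 150 nM, with 30 min reaction at room temperature.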
# PNC assembly inh: High Content Assay for Compounds that inhibit the Assembly of the Perinucleolar Compartment; PC3M PTB-GFP, PNC prevalence imaging, 16 h; stronger effect = lower value; activity change (PNC), negative = inhibition, % at 10 µM; 140,000 tested, 3.1% active;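 active = readout at or below -70, meaning at least 70% loss of cells showing the perinucleolar compartment, a nuclear body marking cancer cells; inconclusive = readout between -30 and a set limit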;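 also: plate controls were DMSO wells for no effect and camptothecin positive control wells for full effect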
#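 Compounds are pinned in duplicate onto adhered PC3M cells stably expressing GFP-tagged PTB and incubated 16 h at 37 C. Cells are then fixed, nuclei stained with Hoechst, and PNC-positive cells counted.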
# IMPase cell inh: qHTS Assay for Identifying the Cell-Membrane Permeable IMPase Inhibitors | CHO-M1 cells, IP1 accumulation, HTRF TR-FRET ratio | inhibition (IP1 accumulation), % at 46.1 µM | 120,000 tested, under 10 active; active = well fitted curve in the direction sought with a large enough effect in the signal ratio, not every such curve was filed as active; inconclusive = small, poorly fitted or top-dose-only effect, or a change in a side signal; inactive = no such curve, though single readings can be large or run the other way; the % refers to the signal ratio;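 also: cells stimulated with carbachol in lithium chloride buffer; plate controls were DMSO basal wells for no effect and reference inhibitor wells for full effect; higher means more IMPase inhibition seen as more IP1 and lower FRET ratio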
#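 Measured: the HTRF emission ratio (665/620 nm) plus the 620 nm donor channel, each fitted to the Hill equation to give AC50. Cells were CHO-M1 given compounds up to 46 uM and a 30 min carbachol stimulation at 37C.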
# IMPase Li cell: qHTS Assay for Identifying the Cell-Membrane Permeable IMPase Inhibitors: Potentiation with Lithium. CHO-M1 cells, IP1 TR-FRET (IP-One), carbachol + lithium. Potency, µM (doses to about 59.4 µM), inactives show top-dose activity, negative = IMPase inhibition, usual class: inhibitors. 210,000 tested, 0.35% active. AID 1457, 2008;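 also: IP1 builds up when IMPase is blocked and the TR-FRET signal falls; potency is read from the fitted curve at half-maximal effect; plate controls were basal vehicle for no effect and high inhibitor control for full effect; nearly all actives have a fitted effect of over 50% in size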
#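 CHO cells stably expressing M1 receptor (2000/well, cultured 16–30 h) treated 30 min at 37C with compound plus low lithium. Cytosolic IP1 by TR-FRET (665/620 ratio and 620 channel) after 10 min lysis; AC50 by Hill fit.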
# * hit, by the source's call; ? = inconclusive; / = not tested or not shown; [ ] = another dose, or the depositor's remark. Unless noted, calls follow the shape of the dose curve; as a rule, active = well fitted curve in the direction sought with a large enough effect; inconclusive = small, poorly fitted or top-dose-only effect, or another doubt; inactive = no such curve, though single readings can be large; an effect the other way counts as inactive or inconclusive. Unless noted, % is scaled to controls: 0 for no effect and ±100 for the full control effect.
SMILES,12-hLO inh,PNC assembly inh,IMPase cell inh,IMPase Li cell
O=C(c1ccco1)N1CCN(C(=O)c2sccc2-c2ccccc2)CC1,0%,-100*,-7,6%
O=C(Nc1nnc(C2CC2)s1)c1ccc(S(=O)(=O)c2ccccc2)cc1,-4%,-18,3,-14%[38.3 µM]
O=C1C2CCC(C2)[C@@H]2CCCCN12 (stereo partly specified),1%[0.00818 µM],/,/,3%
O=C(CN1CCOc2ccccc21)NCc1ccco1,-10%,-106*,1,25%[38.3 µM]
CCN(CC)c1ccc2c(c1)OC(N)=C(C#N)C2c1cccnc1 (stereo unspecified),6%,-99*,12,8%[38.3 µM]
Cc1c(Cl)cc(C(C)(C)C)c(O)c1Cc1c(C)c(Cl)cc(C(C)(C)C)c1O,-5%[11.4 µM],/,/,3%
COc1ccc(NC(=O)/C(C#N)=C\c2cc(C)n(-c3ccc4c(c3)OCO4)c2C)cc1,-2%,-124*,/,4%
CC(=O)Nc1ccc(NC(=O)c2ccc(COc3ccc4c(C)cc(=O)oc4c3)cc2)cc1,0%,-16,/,-5%
Cc1nc([N+](=O)[O-])c(N2CCN(C)CC2)n1Cc1ccccc1,7%,-88*,8,-8%[38.3 µM]
COc1ccccc1-c1nnc(Nc2nc3c(OC)cccc3s2)o1,0%,-87*,0,?
CCN1C=C(C(=O)OC)C(c2cccc(C)c2)C(C(=O)OC)=C1,-4%,-80*,2,-12%[38.3 µM]
Cc1ccc(S(=O)(=O)Nc2ccc(C(OC(=O)c3ccccc3[N+](=O)[O-])(C(F)(F)F)C(F)(F)F)cc2)cc1,-16%,-108*,/,17%
Cc1cccc(/C(N)=N/OC(=O)C23CC4CC(CC(C4)C2)C3)c1,-1%,-114*,/,-4%
Cc1cc(C)c(NC(=O)C[C@H](CC(=O)O)c2cccc3ccccc23)c(C(=O)N2CCC3(CCCC3)CC2)c1,-5%,/,-1,11%
CC(=O)c1sc(NC(=O)C(C)C)nc1C,-4%,29,?,11µM*
O=C(NCC1COc2ccccc2O1)C1CCCN(S(=O)(=O)c2cnc[nH]2)C1 (stereo unspecified),0%,-93*,11,14%[38.3 µM]
CCN(CC)c1ccc(-c2nn3c(-c4n[nH]c5c4CCC5)nnc3s2)cc1,-1%,-99*,1,-1%[38.3 µM]
Cc1nc(N2CCC(C)CC2)c2oc3ccccc3c2n1,-13%,4,12,19%[38.3 µM]
Cc1ccc(NC(=O)c2ccccc2O)cc1,6%,-100*,-3,3%
CCOc1c2ccc(C(=O)NCCCCc3ccccc3)cc2nn1CC,7%,33,5,4%[38.3 µM]
Cc1ccc(/C=N/NC(=O)c2cccnc2)o1,/,/,/,-3%
CCC(CC)C(=O)Nc1cccc(C(=O)NCc2ccco2)c1,4%,-115*,3,19%[38.3 µM]
COc1ccc(/C=N/NC(=O)CCn2cnc(-c3ccccc3)c2-c2ccccc2)cc1,-4%,-108*,/,7%
Cc1ccc(C(=O)Nc2ccc3oc(-c4ccc(C(C)(C)C)cc4)nc3c2)cc1,/,/,-3,/
COc1ccc(Cc2nc(-c3ccc(NC(=O)c4cccnc4)cc3)no2)cc1,-5%,-126*,-1,4%[38.3 µM]
SMILES,12-hLO inh,PNC assembly inh,IMPase cell inh,IMPase Li cell
COc1ccc(Br)cc1CN1CCN(C(=O)c2ccc(F)cc2)CC1,/,/,/,4%
CC(O)[C@@H](C(=O)N1CCNCC1)n1cc(CCCCN)nn1 (stereo partly specified),/,/,/,2%
Cc1ccc(S(=O)(=O)N2CCCOC2CNC(=O)C(=O)NCc2cccnc2)cc1 (stereo unspecified),0%,103,/,3%
O=C(Nc1ccccc1C(=O)N/N=C/c1ccc(F)cc1)c1ccccc1Br,1%,-114*,1,4%[38.3 µM]
COc1cccc2sc(Nc3nnc(-c4ccccc4Cl)o3)nc12,0%,?,-10,-2%
COc1ccccc1CNc1ncnc2ccc(-c3ccccc3OC)cc12,/,/,/,35%
O=c1cc(CNc2cc(C(F)(F)F)cc(C(F)(F)F)c2)nc2sccn12,-4%,-14,/,-5%
O=C(CSC1=NC2(CCCCCC2)N=C1c1ccccc1)Nc1ccc2c(c1)OCCO2,-7%,-119*,/,18%
CCCCn1c(N)c(N(CC(C)C)C(=O)CN(C)Cc2cccc(OC)c2)c(=O)[nH]c1=O,-1%,?,5,-1%[38.3 µM]
NCC1O[C@@H](OC2C(N)CC(N)C(O)C2O[C@@H]2OC(CO)C(O)C2O)C(N)C(O)C1O (stereo partly specified),3%,/,/,104%
O=C(CNS(=O)(=O)c1ccc2ccccc2c1)OCC(=O)c1ccc(Br)s1,-4%,45,?,1.8µM*
CC(=O)Nc1ccc(-c2cc(-c3ccccc3)nc(-c3ccccc3)n2)cc1,-3%,-5,/,8.9µM*
CC(Cn1cnc2ccccc21)C(=O)O (stereo unspecified),0%,-100*,-12,1%
COc1ccc(C)cc1NC(=O)NCc1ccccc1F,/,/,/,-7%
O=C1CSC(=S)N1N1C(=O)c2cccc([N+](=O)[O-])c2C1=O,/,/,/,12%
O=C(Cn1nc(C(F)(F)F)c2c1CCC2)Nc1ccc(Cl)cc1,/,/,9,/
CC(=O)Nc1sc(/C(C#N)=C/c2ccc(Cl)c(Cl)c2)nc1-c1ccc(C)cc1,4%,?,/,13µM*
O=C(Cn1nnc(-c2ccccc2F)n1)Nc1cccc2ncccc12,-3%,-82*,?,-31%[38.3 µM]
O=c1c2ccccc2nnn1CSc1ccccc1,-4%,?,5,-2%
CC1=CC[C@@]2(CO)COC(c3ccccc3O)C1C2 (stereo partly specified),/,/,/,10%
COC(=O)c1onc(-c2ccccc2)c1C(=O)OC,2%,7,-5,7%[38.3 µM]
O=C(c1cccc(F)c1)N1CCC2(CCN(Cc3nccs3)CC2)CC1,0%,/,/,29%
CC(C)C(c1nnnn1C1CCCC1)N1CCCc2ccccc21 (stereo unspecified),-1%,-100*,-6,14%
COc1ccc2[nH]cc(CCNc3ncncc3-c3ccccc3Cl)c2c1,/,/,/,24%
CN(/N=C/C=C/c1ccccc1)C1=NS(=O)(=O)c2ccccc21,-1%,93,-2,-4%
